Experimental findings from PMC10668032, “Altered binding affinity of SIX1-Q177R correlates with enhanced WNT5A and WNT pathway effector expression in Wilms tumor” are described below.

Over roughly 33,000 sequences, “e-score” has its median near -0.05; the highest 2% begin near 0.38. This excerpt belongs to a sample that is enriched for the highest values.

In this experiment the target is T1, SIX1-Q177R homeodomain (human, UniProt Q15475 108-198, Q177R).
T1 sequence: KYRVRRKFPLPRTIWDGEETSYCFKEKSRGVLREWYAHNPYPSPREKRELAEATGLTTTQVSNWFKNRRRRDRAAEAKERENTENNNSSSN
Kind of experiment: universal protein binding microarray; Universal all-10-mer PBM (8x60K, AMADID 030236), 300 nM GST-tagged protein, Alexa Fluor 488 anti-GST; buffer, salt, pH and temperature not stated (as in Berger); high values mean tight binding. The note with it: protein: ivt; tags: N-terminal GST; dsDNA, one strand shown. The method, boiled down: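 GST-tagged homeodomains were made by in vitro transcription/translation and quantified by anti-GST western blot against a recombinant GST standard curve. They were applied in duplicate at 300 nM final concentration to universal 'all 10-mer' protein binding microarrays (8×60K format). Binding was quantified as 8-mer E-scores with the Universal PBM Analysis Suite.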
Take GGATCACC: the binding signal stood at 0.203 ± 0.0315 E-score.
Then AAGACACG, with 0.35 ± 0.00553 E-score.
As for CCGCGTCA, the figure is 0.156 ± 0.0229 E-score.
As to GAACCCAC, the binding signal turned out to be 0.19 ± 0.0124 E-score.
Then CACACCGA, with 0.405 ± 0.0194 E-score; and CACACTAA, with 0.204 ± 0.0117 E-score.
Then GGACACAA, with 0.18 ± 0.117 E-score; and ACCCTATC, with 0.17 ± 0.0179 E-score; and GGGCACAC, with 0.284 ± 0.0218 E-score.
As for AATAGCAC, the figure is 0.202 ± 0.00634 E-score.
In the case of ACGTGTCG, the binding signal was 0.383 ± 0.00518 E-score.
As to CCATGACA, the binding signal was determined as 0.222 ± 0.0113 E-score.
Then GTGGGACA, with 0.171 ± 0.0189 E-score; and CCGGGTTC, with 0.22 ± 0.0235 E-score.
Then CACTCCTC, with 0.201 ± 0.00344 E-score; and CACCTGCC, with 0.225 ± 0.0171 E-score.
As for CCAGTAAC, the figure is 0.161 ± 0.0301 E-score.
On to CGGGTCTC, for which the binding signal was 0.207 ± 0.0182 E-score.
Then AGGGTGTA, with 0.475 ± 0.00846 E-score; and TGTCAGAA, with 0.183 ± 0.0293 E-score; and AAACCCAG, with 0.219 ± 0.0117 E-score.
Turning to AGGGGGTC, the binding signal came out at 0.271 ± 0.0446 E-score.
Then AAGGTGTC, with 0.4706 ± 0.00267 E-score; and CGACACTA, with 0.41 ± 0.00325 E-score; and ACCTCACG, with 0.153 ± 0.0322 E-score.
For the sequence AGTGTGGG, the binding signal is 0.192 ± 0.0212 E-score.
As for AACTACAC, the figure is 0.445 ± 0.0094 E-score; as for CACACTGA, 0.208 ± 0.0349 E-score.
As for CGGGGTCA, the binding signal amounted to 0.269 ± 0.0255 E-score.
As for GCGACACA, the binding signal came out at 0.262 ± 0.0569 E-score.
Then GCGGTACA, with 0.305 ± 0.00496 E-score; and ACACAGAT, with 0.167 ± 0.0587 E-score; and ACACACAG, with 0.269 ± 0.0266 E-score.
As for CACTACTC, the figure is 0.21 ± 0.00852 E-score; as for CTAGTATC, 0.161 ± 0.0474 E-score; as for CCGGTACA, 0.224 ± 0.00738 E-score.
As for ACACTCCT, the figure is 0.391 ± 0.0158 E-score; as for CCGGGGTC, 0.323 ± 0.0298 E-score.
Regarding GGGTCCAA, the binding signal turned out to be 0.218 ± 0.025 E-score.
Then GTATCAAC, with 0.256 ± 0.0174 E-score; and GAGTTAAC, with 0.171 ± 0.00701 E-score.
As for GTGTTTGA, the figure is 0.35 ± 0.00533 E-score; as for GATCCCGC, 0.185 ± 0.0357 E-score.
As for ATGGTGTA, the figure is 0.4792 ± 0.00274 E-score; as for ATTGCGTG, 0.183 ± 0.0294 E-score.
AATAGACA: the binding signal worked out at 0.187 ± 0.00716 E-score.
As for CGCACTAC, the figure is 0.152 ± 0.0379 E-score; as for GCACTATA, 0.191 ± 0.0272 E-score.
As to CATACCCC, the binding signal amounted to 0.205 ± 0.0264 E-score.
Then GAGAATAC, with 0.194 ± 0.00365 E-score; and CCGACGCC, with 0.154 ± 0.0342 E-score; and GCAACCCC, with 0.184 ± 0.013 E-score.
As for CCACTCCA, the figure is 0.152 ± 0.00234 E-score.
Then ACCCCACG, with 0.267 ± 0.00597 E-score; and CCACCCCA, with 0.267 ± 0.0424 E-score.
For the sequence ACACCCCT, the binding signal was found to be 0.4748 ± 0.00334 E-score.
As for GGCTACAC, the figure is 0.4245 ± 0.0031 E-score; as for CTTGACCC, 0.201 ± 0.00951 E-score; as for ACACGCAG, 0.391 ± 0.00589 E-score.
As for AGTGTGAC, the figure is 0.359 ± 0.00684 E-score; as for CGGTGATC, 0.163 ± 0.0497 E-score.
Then ACCCTCGG, with 0.2 ± 0.0194 E-score.
As to CCCCCGGG, the binding signal worked out at 0.195 ± 0.00105 E-score.
As for AACACCAA, the figure is 0.46725 ± 0.00029 E-score; as for GATAACCC, 0.19 ± 0.0215 E-score.
As for AGCACCCA, the figure is 0.159 ± 0.0296 E-score.
As for ACACTGCG, the figure is 0.383 ± 0.00512 E-score; as for ACCGAGTG, 0.363 ± 0.0115 E-score.
As for ATACCGTG, the binding signal was 0.301 ± 0.0379 E-score.
As for CAAACACA, the figure is 0.19 ± 0.0451 E-score; as for ACTCCGCT, 0.185 ± 0.0321 E-score; as for AAACACTG, 0.344 ± 0.0208 E-score.
In the case of CCGGGTCG, the binding signal came out at 0.248 ± 0.0288 E-score.
Take GTAGTACA: the binding signal amounted to 0.277 ± 0.0241 E-score.
Regarding AGTGTACC, the binding signal turned out to be 0.414 ± 0.00528 E-score.
Then AGCAGGTG, with 0.335 ± 0.0234 E-score.
Then ACGGATAC, with 0.28 ± 0.00317 E-score; and ACCCGACT, with 0.207 ± 0.0388 E-score.
As for GCTATACC, the figure is 0.169 ± 0.0037 E-score.
In the case of AGTGTCAA, the binding signal was found to be 0.424 ± 0.0101 E-score.
As to CGGAACCC, the binding signal was found to be 0.234 ± 0.0277 E-score.
Then ATGAGGGG, with 0.195 ± 0.0319 E-score; and GAGTACCC, with 0.173 ± 0.00951 E-score; and ACCCCCTC, with 0.324 ± 0.00733 E-score.
Then TAGCGACA, with 0.172 ± 0.00519 E-score.
Then CACGACAG, with 0.1738 ± 0.000629 E-score.
